Measured values from the supplement of paper PMC10849652.
Of roughly 8,800 targets only a part is listed; those with a hit were picked by preference. About 0.5% of all pairs of compound and target were hits.

Assays:
Test in all cases: log2 fold change, soluble protein after heating vs DMSO (PISA); higher = thermal stabilisation; K562 lysate, 10 uM; active = over 0.2 and 3.5 SD of the protein, either way, in both replicates (recomputed)
vemurafenib = compound: CCCS(=O)(=O)Nc1ccc(F)c(C(=O)c2c[nH]c3ncc(-c4ccc(Cl)cc4)cc23)c1F [vemurafenib]
Summary of the method: (§1)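 Thermal stability, expressed as log-two fold change relative to solvent controls, is given from duplicates. Crude K562 extract in PBS pH 7.4 with 1 mM MgCl2, at 1 mg/mL protein, was treated with 10 μM compound for 30 min and heated in aliquots for 3 min across 48°C-58°C. After pooling, adjustment to 0.5% NP-40 at 4°C and centrifugation at 21,000xg for 90 min, supernatant protein was measured by TMTpro 16plex LC-MS/MS with channel sums equalised.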

[1] = compound: CCCS(=O)(=O)Nc1ccc(F)c(C(=O)c2c[nH]c3ncc(Cl)cc23)c1F
Summary of the method: as §1

barasertib = compound: CCN(CCCOc1ccc2c(Nc3cc(CC(=O)Nc4cccc(F)c4)[nH]n3)ncnc2c1)CCOP(=O)(O)O [barasertib]
Summary of the method: as §1

[2] = compound: CC[C@@H]1C(=O)N(C)c2cnc(Nc3ccc(C(=O)NC4CCN(C)CC4)cc3OC)nc2N1C1CCCC1
Summary of the method: as §1

volasertib = compound: CC[C@@H]1C(=O)N(C)c2cnc(Nc3ccc(C(=O)N[C@H]4CC[C@H](N5CCN(CC6CC6)CC5)CC4)cc3OC)nc2N1C(C)C [volasertib]
Summary of the method: as §1

[3] = compound: CCn1c(C(=O)N(C2CC2)C2CC2)cc2c3c(ncn3C)c(Nc3cc(C)n(C)n3)nc21
Summary of the method: as §1

[4] = compound: CCn1cc(-c2ccnc3[nH]c(-c4cccc(CN(C)C)c4)cc23)c(-c2ccc(NC(=O)N(C)C)cc2)n1
Summary of the method: as §1

[5] = compound: CN1CCC(CNc2ccc3ncc(-c4cccc(OC(F)(F)F)c4)n3n2)CC1
Summary of the method: as §1

saracatinib = compound: CN1CCN(CCOc2cc(OC3CCOCC3)c3c(Nc4c(Cl)ccc5c4OCO5)ncnc3c2)CC1 [saracatinib]
Summary of the method: as §1

sotrastaurin = compound: CN1CCN(c2nc(C3=C(c4c[nH]c5ccccc45)C(=O)NC3=O)c3ccccc3n2)CC1 [sotrastaurin]
Summary of the method: as §1

Measured: log2 fold change

ATR (UniProt Q13535)
inactive: vemurafenib 0.059 | [1] 0.013 | barasertib 0 | [2] 0.017 | volasertib -0.13 | [3] 0.018 | [4] -0.307 | [5] 0.337 | saracatinib 0.018 | sotrastaurin 0.081

CHCHD2 (UniProt Q9Y6H1)
Chain of UniProt Q9Y6H1 (Q9Y6H1 whole entry, looked up): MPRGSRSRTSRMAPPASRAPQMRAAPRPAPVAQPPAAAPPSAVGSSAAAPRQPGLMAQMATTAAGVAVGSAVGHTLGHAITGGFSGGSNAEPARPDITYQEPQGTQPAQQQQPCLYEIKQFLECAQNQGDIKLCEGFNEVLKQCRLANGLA
inactive: vemurafenib 0.076 | [1] -0.025 | barasertib 0.011 | [2] 0.102 | volasertib 0.086 | [3] 0.108 | [4] 0.16 | [5] -0.094 | saracatinib -0.011 | sotrastaurin 0.054

CELF1 isoform 4 (UniProt Q92879)
inactive: vemurafenib 0.024 | [1] 0.014 | barasertib 0.03 | [2] -0.044 | volasertib -0.133 | [3] 0.012 | [4] 0.08 | [5] -0.08 | saracatinib 0.035 | sotrastaurin 0.054

CAD (UniProt P27708)
Chain of UniProt P27708 (P27708 whole entry, looked up): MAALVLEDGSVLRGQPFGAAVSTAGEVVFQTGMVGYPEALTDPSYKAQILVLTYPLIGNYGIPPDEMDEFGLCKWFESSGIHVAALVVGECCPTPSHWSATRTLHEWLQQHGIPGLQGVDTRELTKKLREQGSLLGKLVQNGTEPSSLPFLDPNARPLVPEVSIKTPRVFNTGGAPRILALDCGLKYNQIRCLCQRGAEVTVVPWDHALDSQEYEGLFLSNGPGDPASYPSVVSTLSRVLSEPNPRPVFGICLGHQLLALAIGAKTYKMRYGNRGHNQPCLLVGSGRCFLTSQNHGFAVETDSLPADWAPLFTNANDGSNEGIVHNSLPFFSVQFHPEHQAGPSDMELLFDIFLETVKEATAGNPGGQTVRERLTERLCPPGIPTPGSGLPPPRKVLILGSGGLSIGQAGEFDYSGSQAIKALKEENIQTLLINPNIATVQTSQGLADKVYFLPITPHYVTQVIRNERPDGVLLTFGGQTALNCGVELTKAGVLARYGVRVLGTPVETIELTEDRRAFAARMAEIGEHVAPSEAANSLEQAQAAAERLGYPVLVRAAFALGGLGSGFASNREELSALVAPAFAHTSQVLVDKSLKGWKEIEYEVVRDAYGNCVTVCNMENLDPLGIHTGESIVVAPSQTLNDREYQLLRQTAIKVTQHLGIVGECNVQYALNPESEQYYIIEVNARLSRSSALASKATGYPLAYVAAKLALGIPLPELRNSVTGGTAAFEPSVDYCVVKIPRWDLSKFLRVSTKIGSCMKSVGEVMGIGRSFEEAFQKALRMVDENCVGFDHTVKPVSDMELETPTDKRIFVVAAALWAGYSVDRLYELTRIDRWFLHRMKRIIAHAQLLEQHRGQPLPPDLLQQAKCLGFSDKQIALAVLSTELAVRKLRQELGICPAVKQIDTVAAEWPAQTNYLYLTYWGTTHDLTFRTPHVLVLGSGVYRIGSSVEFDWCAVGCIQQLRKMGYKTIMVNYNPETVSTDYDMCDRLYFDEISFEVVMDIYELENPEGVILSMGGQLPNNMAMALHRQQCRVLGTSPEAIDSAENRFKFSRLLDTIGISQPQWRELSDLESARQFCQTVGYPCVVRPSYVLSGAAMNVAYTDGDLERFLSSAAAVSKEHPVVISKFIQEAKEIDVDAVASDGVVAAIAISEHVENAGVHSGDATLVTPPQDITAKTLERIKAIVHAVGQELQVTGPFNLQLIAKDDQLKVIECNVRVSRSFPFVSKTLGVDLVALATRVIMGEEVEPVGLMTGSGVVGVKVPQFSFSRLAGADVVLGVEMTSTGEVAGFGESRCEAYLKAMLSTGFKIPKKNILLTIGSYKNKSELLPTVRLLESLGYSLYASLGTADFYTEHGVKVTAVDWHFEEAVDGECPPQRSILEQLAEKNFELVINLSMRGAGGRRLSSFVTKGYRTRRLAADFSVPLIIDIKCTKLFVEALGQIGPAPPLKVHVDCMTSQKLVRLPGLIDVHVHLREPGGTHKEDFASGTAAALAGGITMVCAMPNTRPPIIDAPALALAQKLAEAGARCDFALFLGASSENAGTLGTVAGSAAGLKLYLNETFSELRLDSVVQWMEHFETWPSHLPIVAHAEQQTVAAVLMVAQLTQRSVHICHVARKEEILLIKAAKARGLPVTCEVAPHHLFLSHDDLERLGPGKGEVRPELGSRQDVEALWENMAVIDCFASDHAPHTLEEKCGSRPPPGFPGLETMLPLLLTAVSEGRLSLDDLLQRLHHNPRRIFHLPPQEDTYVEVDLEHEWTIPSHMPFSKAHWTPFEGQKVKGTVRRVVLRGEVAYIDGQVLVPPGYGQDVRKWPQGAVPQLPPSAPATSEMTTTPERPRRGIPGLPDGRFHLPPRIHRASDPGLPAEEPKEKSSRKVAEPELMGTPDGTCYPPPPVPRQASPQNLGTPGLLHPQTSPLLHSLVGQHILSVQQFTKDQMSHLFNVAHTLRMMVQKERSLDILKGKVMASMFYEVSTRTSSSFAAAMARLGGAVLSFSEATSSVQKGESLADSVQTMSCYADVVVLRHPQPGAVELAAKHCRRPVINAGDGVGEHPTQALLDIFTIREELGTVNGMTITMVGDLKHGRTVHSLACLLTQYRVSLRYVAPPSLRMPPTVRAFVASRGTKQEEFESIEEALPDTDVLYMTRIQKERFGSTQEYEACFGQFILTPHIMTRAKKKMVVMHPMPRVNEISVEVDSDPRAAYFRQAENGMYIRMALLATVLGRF
inactive: vemurafenib 0.005 | [1] 0.026 | barasertib -0.004 | [2] -0.037 | volasertib -0.069 | [3] 0.012 | [4] -0.085 | [5] 0.003 | saracatinib -0.004 | sotrastaurin 0.003

C2CD5 isoform 3 (UniProt Q86YS7)
active: [4] -0.309
inactive: vemurafenib 0.068 | [1] 0.022 | barasertib 0.049 | [2] 0.062 | volasertib -0.025 | [3] -0.069 | [5] 0.162 | saracatinib 0.058 | sotrastaurin -0.023

AURKA (UniProt O14965)
active: barasertib 0.763 | [4] 0.719
inactive: vemurafenib 0.088 | [1] 0.068 | [2] -0.062 | volasertib -0.015 | [3] -0.009 | [5] 0.096 | saracatinib 0.008 | sotrastaurin 0.028

CHD4 isoform 2 (UniProt Q14839)
Chain of UniProt Q14839 (Q14839 whole entry, looked up): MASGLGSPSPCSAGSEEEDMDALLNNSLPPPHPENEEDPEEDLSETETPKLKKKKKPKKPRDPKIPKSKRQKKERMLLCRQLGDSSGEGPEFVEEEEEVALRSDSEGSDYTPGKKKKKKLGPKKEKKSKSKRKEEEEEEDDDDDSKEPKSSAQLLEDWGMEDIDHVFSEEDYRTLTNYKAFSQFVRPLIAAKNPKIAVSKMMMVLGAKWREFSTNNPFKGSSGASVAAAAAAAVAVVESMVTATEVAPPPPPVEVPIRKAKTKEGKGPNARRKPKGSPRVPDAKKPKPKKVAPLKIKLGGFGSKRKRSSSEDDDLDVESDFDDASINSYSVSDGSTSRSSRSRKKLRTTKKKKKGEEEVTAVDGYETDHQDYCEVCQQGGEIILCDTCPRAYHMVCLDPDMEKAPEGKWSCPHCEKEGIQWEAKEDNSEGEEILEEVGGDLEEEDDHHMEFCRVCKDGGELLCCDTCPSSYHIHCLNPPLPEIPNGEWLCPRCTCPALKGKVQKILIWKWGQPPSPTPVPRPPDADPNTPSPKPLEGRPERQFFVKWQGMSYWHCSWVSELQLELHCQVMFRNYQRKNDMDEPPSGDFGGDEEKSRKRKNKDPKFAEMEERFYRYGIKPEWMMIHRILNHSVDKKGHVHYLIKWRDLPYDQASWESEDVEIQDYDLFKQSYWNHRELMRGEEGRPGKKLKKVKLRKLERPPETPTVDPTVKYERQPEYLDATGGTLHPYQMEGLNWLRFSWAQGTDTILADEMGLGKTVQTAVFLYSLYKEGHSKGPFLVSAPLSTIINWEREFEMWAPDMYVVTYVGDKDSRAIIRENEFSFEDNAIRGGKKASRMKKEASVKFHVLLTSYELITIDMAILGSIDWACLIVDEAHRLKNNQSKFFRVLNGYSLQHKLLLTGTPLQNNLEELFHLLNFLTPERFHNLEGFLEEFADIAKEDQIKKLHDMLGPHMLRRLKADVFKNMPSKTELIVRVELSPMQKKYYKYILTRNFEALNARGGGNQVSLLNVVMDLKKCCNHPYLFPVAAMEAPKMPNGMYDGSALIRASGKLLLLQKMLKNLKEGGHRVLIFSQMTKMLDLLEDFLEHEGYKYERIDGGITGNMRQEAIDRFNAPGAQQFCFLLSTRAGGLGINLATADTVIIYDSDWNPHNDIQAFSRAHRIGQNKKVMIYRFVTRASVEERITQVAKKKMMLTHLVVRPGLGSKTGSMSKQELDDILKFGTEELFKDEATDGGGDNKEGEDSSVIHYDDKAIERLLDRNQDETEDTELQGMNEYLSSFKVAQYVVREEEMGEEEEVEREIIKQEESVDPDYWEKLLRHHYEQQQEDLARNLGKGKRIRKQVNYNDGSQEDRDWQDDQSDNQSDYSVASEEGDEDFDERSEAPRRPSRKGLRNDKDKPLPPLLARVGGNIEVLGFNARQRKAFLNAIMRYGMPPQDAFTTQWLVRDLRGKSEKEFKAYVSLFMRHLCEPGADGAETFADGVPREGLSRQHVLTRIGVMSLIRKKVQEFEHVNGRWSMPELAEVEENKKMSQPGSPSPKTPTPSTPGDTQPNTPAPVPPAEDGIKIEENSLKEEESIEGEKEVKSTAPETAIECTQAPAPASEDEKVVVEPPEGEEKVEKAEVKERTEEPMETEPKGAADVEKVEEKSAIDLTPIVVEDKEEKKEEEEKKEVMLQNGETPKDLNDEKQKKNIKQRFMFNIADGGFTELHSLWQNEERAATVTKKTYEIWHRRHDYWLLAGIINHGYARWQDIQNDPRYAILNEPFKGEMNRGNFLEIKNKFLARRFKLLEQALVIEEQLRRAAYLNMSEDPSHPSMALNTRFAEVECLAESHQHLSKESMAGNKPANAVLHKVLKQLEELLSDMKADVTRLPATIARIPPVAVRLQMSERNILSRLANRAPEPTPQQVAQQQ
inactive: vemurafenib 0 | [1] 0.002 | barasertib 0.028 | [2] -0.003 | volasertib -0.002 | [3] 0.022 | [4] -0.054 | [5] -0.017 | saracatinib 0.002 | sotrastaurin 0.02

CAMKK1 isoform 2 (UniProt Q8N5S9)
inactive: vemurafenib -0.041 | [1] -0.062 | barasertib 0.11 | [2] 0.103 | volasertib 0.136 | [3] 0.115 | [4] -0.204 | [5] 0.041 | saracatinib -0.063 | sotrastaurin -0.013

BMS1 (UniProt Q14692)
inactive: vemurafenib -0.038 | [1] 0.023 | barasertib 0.127 | [2] -0.027 | volasertib -0.018 | [3] 0.012 | [4] -0.054 | [5] 0.006 | saracatinib -0.004 | sotrastaurin 0.005

BRD4 (UniProt O60885)
inactive: vemurafenib 0.049 | [1] 0.016 | barasertib -0.007 | [3] -0.008 | [4] -0.007 | [5] 0.037 | saracatinib -0.025 | sotrastaurin -0.012
active: [2] 0.538 | volasertib 0.217

CBX1 (UniProt P83916)
inactive: vemurafenib 0.001 | [1] 0.015 | barasertib -0.075 | [2] 0.028 | volasertib 0.01 | [3] 0.006 | [5] -0.111 | saracatinib -0.003 | sotrastaurin 0.038
active: [4] 0.301

CBFA2T3 (UniProt O75081)
inactive: vemurafenib -0.043 | [1] 0.018 | barasertib -0.055 | [2] 0.003 | volasertib -0.02 | [3] -0.007 | [4] -0.023 | [5] -0.018 | saracatinib 0.021 | sotrastaurin 0.015

C3 (UniProt P01024)
inactive: vemurafenib -0.02 | [1] 0.042 | barasertib 0.059 | [2] 0.07 | volasertib 0.009 | [3] -0.096 | [4] -0.134 | [5] 0.039 | saracatinib 0.001 | sotrastaurin 0.014

CDK5RAP3 isoform 4 (UniProt Q96JB5)
inactive: vemurafenib 0.023 | [1] 0.013 | barasertib 0.022 | [2] -0.008 | volasertib -0.051 | [3] 0.029 | [5] 0.216 | saracatinib -0.002 | sotrastaurin -0.021
active: [4] -0.313

BRAF (UniProt P15056)
Chain of UniProt P15056 (P15056 whole entry, looked up): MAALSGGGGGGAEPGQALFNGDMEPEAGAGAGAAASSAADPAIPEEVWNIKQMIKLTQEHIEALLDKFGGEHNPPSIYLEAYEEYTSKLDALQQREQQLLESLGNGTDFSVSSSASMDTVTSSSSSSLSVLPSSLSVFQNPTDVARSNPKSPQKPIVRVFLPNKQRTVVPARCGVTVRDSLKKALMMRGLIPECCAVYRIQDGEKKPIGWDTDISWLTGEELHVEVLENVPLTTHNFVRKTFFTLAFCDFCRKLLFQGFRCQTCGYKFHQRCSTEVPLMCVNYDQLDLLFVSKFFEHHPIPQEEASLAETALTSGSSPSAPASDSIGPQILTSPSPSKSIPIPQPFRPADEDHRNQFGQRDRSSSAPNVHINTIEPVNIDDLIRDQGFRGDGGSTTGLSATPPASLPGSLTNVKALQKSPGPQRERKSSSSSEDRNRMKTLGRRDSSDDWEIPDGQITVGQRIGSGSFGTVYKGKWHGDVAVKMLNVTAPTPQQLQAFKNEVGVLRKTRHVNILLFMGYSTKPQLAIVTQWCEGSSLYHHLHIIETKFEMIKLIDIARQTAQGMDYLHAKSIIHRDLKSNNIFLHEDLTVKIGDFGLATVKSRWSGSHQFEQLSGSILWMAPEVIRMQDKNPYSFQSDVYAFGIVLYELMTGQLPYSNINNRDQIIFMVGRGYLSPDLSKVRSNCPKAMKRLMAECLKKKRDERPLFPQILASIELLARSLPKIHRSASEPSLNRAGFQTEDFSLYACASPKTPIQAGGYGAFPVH
active: vemurafenib 1.03 | [1] 0.765
inactive: barasertib 0.012 | [2] -0.069 | volasertib -0.044 | [3] -0.023 | [4] -0.11 | [5] 0.037 | saracatinib 0.017 | sotrastaurin -0.025

C18orf32 (UniProt Q8TCD1)
Chain of UniProt Q8TCD1 (Q8TCD1 whole entry, looked up): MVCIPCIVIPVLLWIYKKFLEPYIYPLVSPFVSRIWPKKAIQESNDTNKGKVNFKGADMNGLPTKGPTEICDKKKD
inactive: vemurafenib 0.164 | [1] -0.044 | barasertib -0.019 | [2] 0.125 | volasertib 0.054 | [3] 0.054 | [4] -0.073 | [5] 0 | saracatinib 0.006 | sotrastaurin -0.112

C5orf51 (UniProt A6NDU8)
inactive: vemurafenib -0.002 | [1] 0.009 | barasertib 0.046 | [2] -0.014 | volasertib -0.029 | [3] 0.053 | [4] 0.036 | [5] -0.137 | saracatinib 0.016 | sotrastaurin 0.036

ATXN2 (UniProt F8WB05)
inactive: vemurafenib -0.153 | [1] -0.024 | barasertib 0.057 | [2] -0.013 | volasertib -0.087 | [3] -0.005 | [4] 0.094 | [5] -0.004 | saracatinib 0.05 | sotrastaurin 0.086

CDK9 isoform 2 (UniProt P50750)
active: sotrastaurin 0.34
inactive: vemurafenib -0.117 | [1] -0.064 | barasertib -0.025 | [2] 0.009 | volasertib 0.002 | [3] 0.175 | [4] -0.203 | [5] 0.079 | saracatinib 0.005

CCNH (UniProt P51946)
inactive: vemurafenib -0.025 | [1] 0.001 | barasertib -0.035 | [2] 0.036 | volasertib 0.003 | [3] -0.034 | [4] 0.054 | [5] -0.062 | saracatinib -0.036 | sotrastaurin 0.033

CCNY (UniProt Q8ND76)
inactive: vemurafenib -0.011 | [1] 0 | barasertib -0.016 | [2] -0.148 | volasertib 0.036 | [3] -0.103 | [4] 0.032 | [5] 0.037 | saracatinib 0.063 | sotrastaurin 0.025

C12orf45 (UniProt Q8N5I9)
inactive: vemurafenib -0.015 | [1] -0.017 | barasertib -0.022 | [2] 0.009 | volasertib 0.008 | [3] 0.023 | [4] -0.243 | [5] 0.116 | saracatinib -0.022 | sotrastaurin -0.026

BCKDK (UniProt O14874)
inactive: vemurafenib -0.036 | [1] 0.002 | barasertib -0.028 | [2] 0.203 | volasertib -0.037 | [3] 0.067 | [4] -0.033 | [5] 0.059 | saracatinib 0.031 | sotrastaurin 0.028

CCPG1 isoform 5 (UniProt Q9ULG6)
inactive: vemurafenib 0.082 | [1] -0.038 | barasertib 0.034 | [2] 0.066 | volasertib 0 | [3] 0.071 | [4] -0.081 | [5] 0.04 | saracatinib 0.049 | sotrastaurin 0.051

CELF2 isoform 3 (UniProt O95319)
inactive: vemurafenib 0.082 | [1] 0.013 | barasertib 0.031 | [2] 0.096 | volasertib -0.05 | [3] 0.001 | [4] 0.074 | [5] -0.095 | saracatinib 0.021 | sotrastaurin -0.023

ATAD3B (UniProt Q5T9A4)
active: [4] 0.383
inactive: vemurafenib -0.022 | [1] 0.016 | barasertib -0.007 | [2] -0.004 | volasertib -0.019 | [3] 0.014 | [5] -0.205 | saracatinib -0.018 | sotrastaurin -0.013

ATM (UniProt Q13315)
inactive: vemurafenib -0.063 | [1] -0.004 | barasertib 0.041 | [2] 0.005 | volasertib -0.078 | [3] 0.021 | [4] -0.089 | [5] 0.071 | saracatinib -0.011 | sotrastaurin 0.032
